Common to all, as to test: DAPPL (digital affinity profiling via proximity ligation, sequencing); 10 mM Tris-HCl pH 7.5, 50 mM NaCl, 1 mM DTT, 4% glycerol, room temperature, 30 min; GST-TFs on glutathione beads, 16-mer random dsDNA library, 0.1% formaldehyde crosslink after washing; high values mean tight binding
Common to all, as to conditions: protein: recombinant; tags: N-terminal GST; dsDNA, one strand shown

The target in one experiment is T1, FLI1 (Homo sapiens, UniProt Q01543 1-452).
T1 sequence: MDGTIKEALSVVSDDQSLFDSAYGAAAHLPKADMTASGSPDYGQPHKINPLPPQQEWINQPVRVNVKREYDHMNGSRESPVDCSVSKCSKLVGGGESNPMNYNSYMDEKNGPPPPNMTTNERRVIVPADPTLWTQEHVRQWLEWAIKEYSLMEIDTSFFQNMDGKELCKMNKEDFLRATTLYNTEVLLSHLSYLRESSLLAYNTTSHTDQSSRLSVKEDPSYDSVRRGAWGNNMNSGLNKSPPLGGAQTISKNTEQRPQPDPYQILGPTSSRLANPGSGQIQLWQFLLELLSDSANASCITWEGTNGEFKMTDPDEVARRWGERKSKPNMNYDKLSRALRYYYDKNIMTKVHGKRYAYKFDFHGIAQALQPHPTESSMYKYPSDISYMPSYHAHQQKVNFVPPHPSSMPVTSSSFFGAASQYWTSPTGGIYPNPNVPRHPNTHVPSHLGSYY
An outline of the steps: (§1)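 Pools of DNA-barcoded human transcription factors, expressed in yeast as GST fusions on glutathione beads and combined with a tag-only sample, were incubated with 200 nmole of a 16-mer random double-stranded DNA library. Incubation took 30 min at room temperature in Tris/NaCl/DTT/glycerol buffer and was followed by washing, 0.1% formaldehyde crosslinking, proximity ligation (BsaI/T4 ligase, 1 h, 37 °C), PCR amplification and sequencing on an Illumina NextSeq500. Binding signal is the ratio of a hexamer's read frequency for a factor to its frequency for the tag-only sample.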

The target in the next experiment is T2, ELK1 (Homo sapiens, UniProt P19419 1-428).
T2 sequence: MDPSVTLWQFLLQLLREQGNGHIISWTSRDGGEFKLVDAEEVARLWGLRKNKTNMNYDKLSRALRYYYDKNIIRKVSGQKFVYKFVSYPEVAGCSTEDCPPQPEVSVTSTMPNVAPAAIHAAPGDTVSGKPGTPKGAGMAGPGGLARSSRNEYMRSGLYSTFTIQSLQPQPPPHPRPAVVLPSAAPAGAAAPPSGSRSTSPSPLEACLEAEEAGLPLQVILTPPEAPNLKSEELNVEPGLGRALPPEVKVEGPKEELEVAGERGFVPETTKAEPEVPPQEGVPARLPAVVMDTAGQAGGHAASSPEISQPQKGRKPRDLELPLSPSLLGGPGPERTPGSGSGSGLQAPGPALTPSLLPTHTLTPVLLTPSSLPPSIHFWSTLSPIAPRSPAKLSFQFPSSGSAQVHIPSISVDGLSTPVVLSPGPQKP
An outline of the steps: as §1

The target of a further experiment is T3, GABPA (Homo sapiens, UniProt Q06546 1-454).
T3 sequence: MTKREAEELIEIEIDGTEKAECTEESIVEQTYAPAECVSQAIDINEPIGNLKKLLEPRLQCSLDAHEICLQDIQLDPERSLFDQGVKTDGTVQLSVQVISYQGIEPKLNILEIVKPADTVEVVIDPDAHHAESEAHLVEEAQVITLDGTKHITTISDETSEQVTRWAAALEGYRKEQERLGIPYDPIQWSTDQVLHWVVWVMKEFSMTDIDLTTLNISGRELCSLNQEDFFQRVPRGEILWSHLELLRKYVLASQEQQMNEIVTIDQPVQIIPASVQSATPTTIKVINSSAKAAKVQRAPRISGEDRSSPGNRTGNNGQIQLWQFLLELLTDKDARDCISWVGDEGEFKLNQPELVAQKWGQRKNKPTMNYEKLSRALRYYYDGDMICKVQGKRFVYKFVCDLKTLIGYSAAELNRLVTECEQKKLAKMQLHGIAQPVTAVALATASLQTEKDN
In outline:
as §1

The next experiment has as its target T4, ERG (Homo sapiens, UniProt P11308 1-479).
T4 sequence: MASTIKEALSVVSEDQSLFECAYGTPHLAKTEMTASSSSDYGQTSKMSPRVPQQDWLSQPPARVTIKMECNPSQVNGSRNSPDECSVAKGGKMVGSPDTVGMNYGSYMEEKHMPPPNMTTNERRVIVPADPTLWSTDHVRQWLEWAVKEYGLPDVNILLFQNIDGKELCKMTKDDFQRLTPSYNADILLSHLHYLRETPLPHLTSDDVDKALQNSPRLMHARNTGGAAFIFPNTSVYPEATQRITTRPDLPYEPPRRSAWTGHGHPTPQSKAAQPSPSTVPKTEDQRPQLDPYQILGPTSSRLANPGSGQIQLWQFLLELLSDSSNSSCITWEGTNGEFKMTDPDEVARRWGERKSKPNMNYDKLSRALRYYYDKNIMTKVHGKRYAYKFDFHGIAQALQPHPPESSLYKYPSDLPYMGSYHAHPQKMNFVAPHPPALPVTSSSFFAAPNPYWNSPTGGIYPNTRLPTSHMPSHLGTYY
An outline of the steps:
as §1

The target of the next experiment is ELF1 (Homo sapiens, UniProt P32519 1-619). In outline: as §1
The target of a further experiment is T5, EHF (Homo sapiens, UniProt Q9NZC4 1-300).
T5 sequence: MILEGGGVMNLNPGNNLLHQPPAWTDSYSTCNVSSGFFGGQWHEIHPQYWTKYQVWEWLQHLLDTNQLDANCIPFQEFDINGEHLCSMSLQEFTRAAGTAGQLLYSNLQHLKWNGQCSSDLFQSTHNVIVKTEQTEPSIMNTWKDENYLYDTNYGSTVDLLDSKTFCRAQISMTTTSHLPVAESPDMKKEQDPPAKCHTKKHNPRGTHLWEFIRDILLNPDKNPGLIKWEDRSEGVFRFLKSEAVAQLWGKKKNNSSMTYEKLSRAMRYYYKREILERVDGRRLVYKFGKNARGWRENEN
An outline of the steps:
as §1

For a further experiment, the target named is SPI1 (Homo sapiens, UniProt P17947 1-270). In outline: as §1
A further experiment concerns the target SPIB (Homo sapiens, UniProt Q01892 1-262). An outline of the steps:
as §1

A further experiment concerns the target T6, ELK3 (Homo sapiens, UniProt P41970 1-407).
T6 sequence: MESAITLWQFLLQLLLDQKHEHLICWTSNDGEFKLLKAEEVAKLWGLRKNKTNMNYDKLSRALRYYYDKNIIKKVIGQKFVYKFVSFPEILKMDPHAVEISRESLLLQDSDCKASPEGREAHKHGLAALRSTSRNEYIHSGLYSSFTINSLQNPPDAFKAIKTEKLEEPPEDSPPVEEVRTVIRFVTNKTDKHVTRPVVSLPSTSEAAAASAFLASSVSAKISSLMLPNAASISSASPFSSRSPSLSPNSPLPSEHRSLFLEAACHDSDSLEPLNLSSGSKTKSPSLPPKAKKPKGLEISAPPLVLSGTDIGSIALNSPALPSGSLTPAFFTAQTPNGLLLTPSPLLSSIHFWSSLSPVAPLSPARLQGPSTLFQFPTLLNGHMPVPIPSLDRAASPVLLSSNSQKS
An outline of the steps: as §1

Chain of SPIB (Q01892 whole entry): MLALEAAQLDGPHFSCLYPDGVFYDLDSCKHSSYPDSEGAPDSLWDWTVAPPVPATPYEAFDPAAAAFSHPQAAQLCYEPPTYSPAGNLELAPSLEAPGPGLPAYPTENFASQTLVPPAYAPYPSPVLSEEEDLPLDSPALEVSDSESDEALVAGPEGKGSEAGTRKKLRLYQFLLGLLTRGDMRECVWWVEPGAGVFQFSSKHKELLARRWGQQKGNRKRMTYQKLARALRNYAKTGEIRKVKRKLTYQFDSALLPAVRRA
Chain of ELF1 (P32519 whole entry): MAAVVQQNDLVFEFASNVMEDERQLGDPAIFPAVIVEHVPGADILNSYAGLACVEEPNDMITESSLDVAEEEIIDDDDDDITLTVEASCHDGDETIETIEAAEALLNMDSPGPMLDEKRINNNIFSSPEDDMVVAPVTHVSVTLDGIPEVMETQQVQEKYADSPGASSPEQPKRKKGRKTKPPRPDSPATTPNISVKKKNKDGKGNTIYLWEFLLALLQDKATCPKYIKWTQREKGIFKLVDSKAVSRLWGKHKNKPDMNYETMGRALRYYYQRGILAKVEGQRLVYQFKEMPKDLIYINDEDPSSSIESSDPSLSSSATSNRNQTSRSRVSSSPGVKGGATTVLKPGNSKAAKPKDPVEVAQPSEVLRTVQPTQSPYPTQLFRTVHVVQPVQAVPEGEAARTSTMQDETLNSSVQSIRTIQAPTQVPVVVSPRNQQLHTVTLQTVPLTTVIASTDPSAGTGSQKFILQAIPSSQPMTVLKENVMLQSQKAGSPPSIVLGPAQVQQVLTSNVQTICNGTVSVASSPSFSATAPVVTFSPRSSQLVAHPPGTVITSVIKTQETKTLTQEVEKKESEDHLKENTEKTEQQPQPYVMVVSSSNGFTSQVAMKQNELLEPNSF

For the sequence ACGCTT, the binding signal with FLI1 is 1.4 fold enrichment (6-mer frequency, TF over GST control); in the experiment with ELK1 it was 1.34 fold enrichment (6-mer frequency, TF over GST control); with GABPA, 1.37 fold enrichment (6-mer frequency, TF over GST control); in the experiment with ERG it was 1.33 fold enrichment (6-mer frequency, TF over GST control); with ELF1, 1.37 fold enrichment (6-mer frequency, TF over GST control); in the experiment with EHF, 1.35 fold enrichment (6-mer frequency, TF over GST control). In addition, the binding signal in the experiment with SPI1 is 1.23 fold enrichment (6-mer frequency, TF over GST control); with SPIB it was 1.5 fold enrichment (6-mer frequency, TF over GST control); with ELK3, 1.44 fold enrichment (6-mer frequency, TF over GST control).
Regarding AAGTAT, the binding signal is 1.44 fold enrichment (6-mer frequency, TF over GST control) with FLI1; 1.4 fold enrichment (6-mer frequency, TF over GST control) in the experiment with ELK1; 1.4 fold enrichment (6-mer frequency, TF over GST control) with GABPA; 1.42 fold enrichment (6-mer frequency, TF over GST control) in the experiment with ERG; 1.36 fold enrichment (6-mer frequency, TF over GST control) with ELF1; 1.43 fold enrichment (6-mer frequency, TF over GST control) with EHF. The binding signal with SPI1 is 1.36 fold enrichment (6-mer frequency, TF over GST control); in the experiment with SPIB it was 1.48 fold enrichment (6-mer frequency, TF over GST control); with ELK3 it was 1.46 fold enrichment (6-mer frequency, TF over GST control).
As for TTATAC, the binding signal with FLI1 is 1.55 fold enrichment (6-mer frequency, TF over GST control); with ELK1, 1.42 fold enrichment (6-mer frequency, TF over GST control); with GABPA, 1.39 fold enrichment (6-mer frequency, TF over GST control); with ERG, 1.35 fold enrichment (6-mer frequency, TF over GST control); in the experiment with ELF1 it was 1.4 fold enrichment (6-mer frequency, TF over GST control); with EHF, 1.42 fold enrichment (6-mer frequency, TF over GST control). The binding signal was 1.3 fold enrichment (6-mer frequency, TF over GST control) with SPI1; 1.43 fold enrichment (6-mer frequency, TF over GST control) with SPIB; 1.35 fold enrichment (6-mer frequency, TF over GST control) in the experiment with ELK3.
In the case of AAACCT, the binding signal in the experiment with FLI1 was 1.15 fold enrichment (6-mer frequency, TF over GST control); with ELK1 it was 1.01 fold enrichment (6-mer frequency, TF over GST control); in the experiment with GABPA, 1.17 fold enrichment (6-mer frequency, TF over GST control); with ERG, 1.12 fold enrichment (6-mer frequency, TF over GST control); with ELF1, 1.19 fold enrichment (6-mer frequency, TF over GST control); in the experiment with EHF, 1.16 fold enrichment (6-mer frequency, TF over GST control). Also, the binding signal with SPI1 is 1.18 fold enrichment (6-mer frequency, TF over GST control); with SPIB, 1.11 fold enrichment (6-mer frequency, TF over GST control); with ELK3, 1.15 fold enrichment (6-mer frequency, TF over GST control).
Consider ATCTAG, for which the binding signal with FLI1 is 1.12 fold enrichment (6-mer frequency, TF over GST control); with ELK1, 1.16 fold enrichment (6-mer frequency, TF over GST control); with GABPA, 1.12 fold enrichment (6-mer frequency, TF over GST control); in the experiment with ERG, 1.1 fold enrichment (6-mer frequency, TF over GST control); in the experiment with ELF1, 1.1 fold enrichment (6-mer frequency, TF over GST control); with EHF it was 1.14 fold enrichment (6-mer frequency, TF over GST control). Further, the binding signal was 1.14 fold enrichment (6-mer frequency, TF over GST control) with SPI1; 1.2 fold enrichment (6-mer frequency, TF over GST control) with SPIB; 1.23 fold enrichment (6-mer frequency, TF over GST control) with ELK3.
On to TCCAAT, for which the binding signal in the experiment with FLI1 is 1.21 fold enrichment (6-mer frequency, TF over GST control); in the experiment with ELK1 it was 1.13 fold enrichment (6-mer frequency, TF over GST control); with GABPA it was 1.18 fold enrichment (6-mer frequency, TF over GST control); in the experiment with ERG, 1.13 fold enrichment (6-mer frequency, TF over GST control); with ELF1 it was 1.24 fold enrichment (6-mer frequency, TF over GST control); with EHF it was 1.11 fold enrichment (6-mer frequency, TF over GST control). For the same sequence, the binding signal with SPI1 is 1.14 fold enrichment (6-mer frequency, TF over GST control); in the experiment with SPIB, 1.25 fold enrichment (6-mer frequency, TF over GST control); with ELK3, 1.16 fold enrichment (6-mer frequency, TF over GST control).
Regarding TGTTCT, the binding signal is 1.4 fold enrichment (6-mer frequency, TF over GST control) in the experiment with FLI1; 1.4 fold enrichment (6-mer frequency, TF over GST control) in the experiment with ELK1; 1.28 fold enrichment (6-mer frequency, TF over GST control) in the experiment with GABPA; 1.38 fold enrichment (6-mer frequency, TF over GST control) with ERG; 1.39 fold enrichment (6-mer frequency, TF over GST control) in the experiment with ELF1; 1.4 fold enrichment (6-mer frequency, TF over GST control) in the experiment with EHF. Also, the binding signal was 1.29 fold enrichment (6-mer frequency, TF over GST control) with SPI1; 1.35 fold enrichment (6-mer frequency, TF over GST control) in the experiment with SPIB; 1.21 fold enrichment (6-mer frequency, TF over GST control) with ELK3.

The values are drawn from PMC7862700, “An all-to-all approach to the identification of sequence-specific readers for epigenetic DNA modifications on cytosine”.
